The term Inhibition denotes the relative decrease from the control value, in per cent. A low value points to a response near the control.

For the assay, the system named is HepG2. Description: GSK_TCMDC: Percent inhibition of human HepG2 cell line. Test compounds present at 10uM. The format is functional.
In turn, `COc1ccc(NCCCNc2ccnc3ccccc23)cc1` had an Inhibition of 34%.

Consider `CC(C)(C)c1ccc(NC(=O)c2cccc(CN3CCCN(Cc4ccc(F)cc4)CC3)c2)cc1.O=C(O)C(F)(F)F`, for which the Inhibition is listed as 35%.

`CCCc1cc(Cc2cnc(N)nc2N)cc(CCC)c1OCCCCCC(=O)OCC`: the Inhibition came out at 12%.

Turning to `CCc1cn(C)c2c(N3CCCC3=O)cc(C(=O)N[C@@H](Cc3ccccc3)[C@H](O)CNC(C)(C)CCCC(C)C)cc12`, the Inhibition is reported as 15%.

The molecule `Cc1cccc2nc(-c3ccc(-c4cccc(NC(=O)Nc5cccc(C#N)c5)c4)cc3)[nH]c12` returned an Inhibition of 25%.

For `CNC(=O)CNC(=O)COc1cccc2ccccc12`, the Inhibition stood at 3%.

In turn, `N=C(N)NCCCN(Cc1ccccc1)c1ccc(Cl)cc1.O=S(=O)(O)O` showed an Inhibition of 0%.

Consider `O=C(Nc1cccc(CN2CCCN(CC3CCCCC3)CC2)c1)c1cc2ccccc2s1.O=C(O)C(F)(F)F`, for which the Inhibition is recorded as 29%.

In the case of `COc1cccc2c(C)cc(NCc3ccc(Cl)cc3)nc12`, the Inhibition came out at 7%.

In turn, `COc1ccc(-c2cncc3ccc(C(=O)NCCCn4ccnc4)nc23)cc1` yielded an Inhibition of 28%.

Turning to `O=C(Nc1ccc(Cn2ncc(N3CCCNCC3)c(Cl)c2=O)cc1)Nc1cc(Cl)cc(Cl)c1.O=C(O)C(F)(F)F`, the Inhibition came out at 3%.

As for `Cl.O=C(Nc1cccc(Cl)c1)OC1CCCN2CCCCC12` (stereo not given), the Inhibition was 6%.

On to `CC1(C)CN2CCCC2c2cc(NC(=O)/C=C/c3ccccc3Cl)ccc21.Cl` (stereo not given), for which the Inhibition was found to be 20%.

Molecule `Cc1cccc2nc(-c3cccc(-c4cccc(NC(=O)c5ccc(=O)[nH]n5)c4)c3)[nH]c12` showed an Inhibition of 10%.

`FC(F)(F)c1ccc2[nH]c(-c3ccc(-c4ccc(CNCC5CCCO5)cc4)cc3)nc2c1.O=C(O)C(F)(F)F` (stereo not given) gave an Inhibition of 33%.

The molecule `CCc1ccc(CN2CCC(CNC(=O)c3cc(-c4cccc(F)c4)cs3)C2)cc1.O=C(O)C(F)(F)F` (stereo not given) came in with an Inhibition of 23%.

In turn, `Cc1cccc2nc(-c3ccc(-c4cccc(NC(=O)Nc5ccsc5)c4)cc3)[nH]c12` yielded an Inhibition of 24%.

`Br.CC1(C)NC(N)=NC(=N)N1OCCSCCON1C(=N)N=C(N)NC1(C)C`: the Inhibition is 34%.

For `COc1ccc2nccc(N3CCN(CCNCc4ccc5c(n4)NC(=O)CS5)CC3)c2c1.Cl`, the Inhibition came out at 18%.

The molecule `COc1cc2c(cc1OC)CN(CCCCc1ccc(NC(=O)c3cc(Cl)cc(Cl)c3)cc1)CC2` yielded an Inhibition of 21%.

For the molecule `O=C(NCCN1CCCC1)c1cc(-c2ccc(Cl)c(O)c2)c(-c2ccncc2)o1`, the Inhibition was 0%.

With `O=S(=O)(c1ccc(Cl)cc1Cl)N1CCCCC(c2ccc(C(F)(F)F)cc2)=N1`, the Inhibition is listed as 10%.

On to `N#Cc1cccc(NC(=O)Nc2cccc(-c3cccc(-c4nc5cc(C(F)(F)F)ccc5[nH]4)c3)c2)c1`, for which the Inhibition is given as 74%.

Molecule `Br.Cc1cc(C)c(C)c(OCCCON2C(=N)N=C(N)NC2(C)C)c1C` yielded an Inhibition of 64%.

`CN(C)C(CNc1ncnc2cc(Cl)ccc12)Cc1ccccc1` (stereo not given): the Inhibition is listed as 13%.

As for `COc1ccc(-n2ncc(C(=O)N3CCC4(C3)C(=O)N(c3ccccc3)c3ccccc34)c2C)cc1` (stereo not given), the Inhibition is on record as 45%.

As to `CN1CCC(NCc2cccc(-c3cccc(-c4nc5cc(C(F)(F)F)ccc5[nH]4)c3)c2)CC1.O=C(O)C(F)(F)F`, the Inhibition is 35%.

The molecule `CCOc1cc(C)ccc1C1CCN(CCCCNC(=O)c2ccc(-c3ccc(Cl)cn3)cc2)CC1.Cl` yielded an Inhibition of 19%.

Molecule `CCn1c(Cc2ccccc2)nnc1Sc1ccc([N+](=O)[O-])c(C#N)c1` displayed an Inhibition of 8%.

For the molecule `CN(CCNCc1ccc(-c2cccc(-c3nc4ccccc4[nH]3)c2)cc1)S(C)(=O)=O.O=C(O)C(F)(F)F`, the Inhibition is 9%.

`CCCC(C)NC[C@@H](O)[C@H](Cc1ccccc1)NC(=O)c1cc(NCC)cc(N2CCCCS2(=O)=O)c1.Cl` (stereo not given in full) had an Inhibition of 0%.

As for `Cc1cc(Nc2ccncc2)n2nc(C)c(-c3ccc(Cl)cc3)c2n1`, the Inhibition is 0%.

For the molecule `CCc1ccc(CN(CCCOc2cccc(CC(=O)NCc3c[nH]cn3)c2)Cc2ccc(-n3ccnc3)cc2)cc1`, the Inhibition was found to be 1%.

As for `CN(C)CCN(C)Cc1ccc(-c2cccc(-c3nc4ccccc4[nH]3)c2)cc1.O=C(O)C(F)(F)F`, the Inhibition came to 46%.

`O=C(NCc1cccc(Br)c1)c1ccc(CNC2CCN(Cc3ccccc3)CC2)cc1.O=C(O)C(F)(F)F` gave an Inhibition of 3%.

`COc1ccc(CNC2CCN(C)CC2)cc1-c1ccc(S(=O)(=O)NCc2ccccc2)s1.O=C(O)C(F)(F)F` had an Inhibition of 62%.

Take `O=C(O)C(F)(F)F.c1cc(-c2ccc(CNCc3ccsc3)cc2)cc(-c2nc3ccccc3[nH]2)c1`: the Inhibition worked out at 46%.

Regarding `CCOC(=O)/C(=N\OC(C(=O)OC(C)(C)C)c1ccccc1)c1csc(NC(c2ccccc2)(c2ccccc2)c2ccccc2)n1` (stereo not given), the Inhibition turned out to be 14%.

As for `CCCc1cc(N2CCC(c3ccccc3)(N3CCCCC3)CC2)nc(Nc2ccc(OC)cc2)n1`, the Inhibition worked out at 13%.

`Cc1ccccc1Nc1nc(NCc2ccccc2)nc2ccccc12` displayed an Inhibition of 39%.

(Values after ChEMBL document CHEMBL1157539, “Thousands of chemical starting points for antimalarial lead identification” (Nature, 2010).)
